Compound activity as filed in PubChem BioAssay.
Pf growth 48h – P. falciparum growth inhibition at 48 hours (one generation) | P. falciparum luciferase growth in erythrocytes, 48 h | Potency, µM (titrated, usually from 28.7 µM), for inactives: at the highest dose activity change, negative = inhibition, hits mostly inhibitors | 310,000 compounds, 5.9% hits; also: potency is read from the fitted curve at half-maximal effect; % is scaled to controls: 0 for no effect and ±100 for the full control effect
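Growth was read as firefly luciferase luminescence after a 48 h, 37 C, 5% CO2 exposure of compounds to reporter-bearing P. falciparum cultures (0.1% parasitemia, 2% hematocrit final) in Albumax-supplemented RPMI 1640.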
Pf growth 96h – inhibits malaria parasite growth, 96 h. P. falciparum luciferase reporter growth, 96 h. Potency, µM (top dose mostly 28.7 µM), without a hit: at the highest dose activity change, negative = inhibition, usual class: inhibitors. 320,000 compounds, 6.9% hits. AID 504834; also: potency is read from the fitted curve at half-maximal effect; % is scaled to controls: 0 for no effect and ±100 for the full control effect
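96 h incubation, 37 C, 5% CO2, of luciferase-reporter P. falciparum-infected RBCs (2% hematocrit, 0.05% parasitemia final) with test compounds; endpoint luminescence.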
Lassa entry inh – inhibitors of Lassa virus binding or cell entry. Lassa virus pseudotype entry inhibition, cell reporter. Potency, µM (highest dose often 37.9 µM), inactives show top-dose activity change, negative = inhibition, hits mostly inhibitors. 300,000 compounds, 1.2% hits. AID 540256; calls by dose curve; tested in HEK293 cells; also: potency is read from the fitted curve at half-maximal effect; % is scaled to controls: 0 for no effect and ±100 for the full control effect; nearly all actives have a fitted effect of over 50% in size
MARV entry inh – inhibitors of Marburg virus binding or cell entry | Potency, µM (doses to about 37.8 µM), inactives show at the highest dose activity change, negative = inhibition, usual class: inhibitors | 300,000 compounds, 1.8% hits | Marburg virus pseudotyped entry inhibition, cell reporter; calls by dose curve; tested in HEK293 cells; also: potency is read from the fitted curve at half-maximal effect; % is scaled to controls: 0 for no effect and ±100 for the full control effect
Cycloheximide cs – counter-screen hit for Shiga toxin inhibitors, cycloheximide | cell reporter, cycloheximide protein synthesis inhibition counterscreen | max response, % | 300,000 compounds, 12% hits | AID 2314; in the data active = max response mostly above about 13%, no sharp cut-off; inactive = mostly below about 14%; also: read at 38.3 µM for the half of the compounds with a filed dose; 0% is about no effect
Shiga inhibitor – inhibitors of Shiga toxin in Vero cells | Vero cells, Shiga toxin protein synthesis inhibition reporter | 290,000 compounds, 9.2% hits | AID 2315 | inhibition, % at 38.7 µM; in the data active = inhibition mostly above about 28%, no sharp cut-off; inactive = mostly below about 43%; also: 0% is about no effect
Starred values were filed as active, the others as inactive; [ ] = another dose, or the depositor's remark. Shown are actives, neighbours in structure and some others; about 19% of the full set was active somewhere. Unless noted, calls follow the shape of the dose curve; as a rule, active = well fitted inhibition curve with a large enough effect; inconclusive = small, poorly fitted or top-dose-only effect, or another doubt; inactive = no such curve, though single readings can be large or run the other way.

How did Cc1ccc(C(=O)N2CCN(c3ncnc4c(-c5ccccc5)nsc34)CC2)cc1 do in these assays?
Pf growth 48h: 21%; Pf growth 96h: 1.5µM*; Cycloheximide cs: 12; Shiga inhibitor: 18

What do the screens show for `O=C(NCCc1c[nH]c2ccccc12)c1ccc2[nH]c(=O)c(=O)[nH]c2c1`?
Pf growth 96h: 11%; Lassa entry inh: -1%; MARV entry inh: -12%; Cycloheximide cs: -3; Shiga inhibitor: -9

Results for Cc1nn(C(=O)COc2ccc(Cl)cc2)c(C)c1Sc1ccccc1 ?
Lassa entry inh: 2%[46.1 µM]; MARV entry inh: 26%[46.1 µM]

How did CC1(c2ccccc2)CC(C)(C)N(C(N)=O)c2ccccc21 (stereo not given) do in these assays?
Pf growth 48h: -17%; Pf growth 96h: inconclusive; Cycloheximide cs: -1; Shiga inhibitor: 13

What do the screens show for `CCCCc1ccc(NC(=S)N2CCN(C)CC2)cc1`?
Pf growth 48h: -11%; Pf growth 96h: inconclusive; Cycloheximide cs: 20*; Shiga inhibitor: 25

What do the screens show for `O=C(Nc1cnn(Cc2ccc(Cl)cc2Cl)c1)c1noc2c1CCCC2`?
Pf growth 48h: -6%; Pf growth 96h: 1%; Cycloheximide cs: 14*; Shiga inhibitor: 11

How did Cc1cccc(Nc2ncnc3c2cnn3C)c1 do in these assays?
Pf growth 48h: 8%; Pf growth 96h: -30%; Cycloheximide cs: 9; Shiga inhibitor: 31

Results for Cc1ccc(C)n1-c1ccc(C(=O)NCc2ccncc2)cc1 ?
Pf growth 48h: inconclusive; Pf growth 96h: inconclusive; Lassa entry inh: -1%; MARV entry inh: -6%; Cycloheximide cs: 3; Shiga inhibitor: 0

What do the screens show for `COc1ccc(COC(=O)C2=C(C)NC(=O)NC2c2ccc(O)c(OC)c2)cc1` (stereo not given)?
Pf growth 96h: 10µM*; Lassa entry inh: inconclusive; MARV entry inh: -8%; Cycloheximide cs: -4; Shiga inhibitor: -5

Results for Cc1ccc(S(=O)(=O)N2Cc3ccccc3CC2C(=O)NC(C)(C)C)cc1 (stereo not given) ?
Pf growth 48h: 2%; Pf growth 96h: 12µM*; Cycloheximide cs: 1; Shiga inhibitor: -2

What do the screens show for `Cc1ccnc(NC(=O)/C=C/c2ccccc2[N+](=O)[O-])c1`?
Pf growth 48h: 39%; Pf growth 96h: -27%; Cycloheximide cs: 34*; Shiga inhibitor: 73*

How did COc1ccc(-c2cc(C(=O)NCc3cccnc3)no2)cc1OC do in these assays?
Pf growth 48h: 6%; Pf growth 96h: 9.3µM*; Lassa entry inh: 13%[14.3 µM]; MARV entry inh: -1%; Cycloheximide cs: -12; Shiga inhibitor: 16

What do the screens show for `O=C1C(Cl)=C(N2CCCCCC2)C(=O)N1c1ccccc1`?
Pf growth 48h: -26%; Pf growth 96h: -13%; Lassa entry inh: -1%; MARV entry inh: -4%; Cycloheximide cs: 25*; Shiga inhibitor: 46

How did CC(=O)NCCC(=O)Nc1nc(-c2ccccc2Cl)cs1 do in these assays?
Pf growth 48h: -18%; Pf growth 96h: -5%; Lassa entry inh: -25%[46.1 µM]; MARV entry inh: -4%[46.1 µM]; Cycloheximide cs: 8; Shiga inhibitor: 22

What do the screens show for `CC1CC(Nc2ccccc2)=CC(=O)O1` (stereo not given)?
Pf growth 96h: inconclusive; Lassa entry inh: 19%; MARV entry inh: -18%; Cycloheximide cs: -2; Shiga inhibitor: 18

Results for O=C(CC(=O)Nc1nc(C23CC4CC(CC(C4)C2)C3)cs1)NCCO ?
Pf growth 48h: 13µM*; Pf growth 96h: 9.3µM*; Lassa entry inh: inconclusive; MARV entry inh: inconclusive; Cycloheximide cs: 1; Shiga inhibitor: 13

What do the screens show for `COc1ccc2c(C)cc(SCC(=O)Nc3nsc(-c4ccc(C(C)(C)C)cc4)n3)nc2c1`?
Lassa entry inh: 21%[46.1 µM]; MARV entry inh: inconclusive

Results for Brc1ccc(-c2csc(-c3nc(-c4ccc(Br)s4)cs3)n2)cc1 ?
Lassa entry inh: 28%[46.1 µM]; MARV entry inh: inconclusive

Results for COc1ccc(S(=O)(=O)N2Cc3ccccc3CC2C(=O)Nc2ccc(C)cc2)cc1OC (stereo not given) ?
Lassa entry inh: -8%[46.1 µM]

Results for O=C(COc1ccc([N+](=O)[O-])cc1)Nc1ccc2c(c1)OCO2 ?
Pf growth 48h: 18%; Pf growth 96h: -1%; Lassa entry inh: 6%; MARV entry inh: 9%[46.1 µM]; Cycloheximide cs: 11; Shiga inhibitor: 22

How did COc1ccc(CCNC(=O)/C(=C/c2cccnc2)NC(=O)c2ccccc2)cc1OC do in these assays?
Pf growth 48h: -28%; Pf growth 96h: -15%; Lassa entry inh: 4%; MARV entry inh: 12%[46.1 µM]; Cycloheximide cs: 8; Shiga inhibitor: 15

How did CCOc1ccc(CCNC(=O)COC(=O)c2cc([N+](=O)[O-])ccc2N2CCOCC2)cc1OCC do in these assays?
Pf growth 48h: inconclusive; Pf growth 96h: 9.3µM*; Cycloheximide cs: -2; Shiga inhibitor: -11

What do the screens show for `O=C(COC(=O)c1ccc(-c2cnc3ccccc3n2)cc1)c1ccccc1`?
Pf growth 48h: 42%; Pf growth 96h: 3%; Lassa entry inh: 29%; MARV entry inh: -1%; Cycloheximide cs: 11; Shiga inhibitor: 10

Results for COc1cccc(NC(=O)CC2C(=O)OCCN2Cc2ccccc2)c1 (stereo not given) ?
Lassa entry inh: 0%[46.1 µM]; MARV entry inh: 15%[46.1 µM]

What do the screens show for `O=C(CSc1n[nH]c(=O)[nH]c1=O)Nc1ccc(C(=O)O)cc1`?
Pf growth 48h: 11%; Pf growth 96h: 19%; Cycloheximide cs: -1; Shiga inhibitor: -16

What do the screens show for `CCC(C)NC(=O)c1cn(C)c(=O)c2cc(OC)c(OC)cc12` (stereo not given)?
Pf growth 48h: 0%; Pf growth 96h: 9.3µM*; Lassa entry inh: 12%; MARV entry inh: 0%; Cycloheximide cs: -2; Shiga inhibitor: -2
